In general, AC50 refers to the midpoint of the concentration-response curve, whichever way the signal moves.

A short description of assay [1]: Tanguay_ZF_120hpf_ActivityScore_legacy: (Legacy) Oregon State University Tanguay Lab 120 Hour Post-fertilization zebrafish Assay Score for Activity (AID 2283742). Put shortly: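 Dechorionated Tropical 5D embryos, one per well from 6 hpf, statically exposed to 120 hpf at 28 °C in 0.64% DMSO. Mortality and malformations scored binary by brightfield microscopy; activity score combines 18 endpoints, fitted positively versus DMSO.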

Assay [2] is described as follows: ArunA_CellTiter_hNC: Viability Assessment in the ArunA Biomedical's Oris Neural Crest (hNC) Cell Migration Assay (AID 2283752). Put shortly: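 Cell titer was measured with the CellTiter Aqueous One reagent after 72 h of chemical dosing. Cells were H9-derived embryonic neural crest stem cells seeded on Matrigel, 60,000 per well, and given 16 h at 37C beforehand.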

The nature of assay [3]: ArunA_Migration_hNP: ArunA Biomedical's Oris Neuroprogenitor (hNP) Cell Migration Assay (AID 2283754). The method, boiled down:
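Human H9-derived hNP1 neuroprogenitors on Matrigel with LIF/bFGF, plated around seeding stoppers for 16 h at 37C; stoppers removed at start of 72 h chemical exposure. Calcein-AM staining, fluorescence 494/517 nm in detection zone; loss-of-signal vs DMSO; cytochalasin D control.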

Assay [4] can be described thus: ArunA_Migration_hNC: ArunA Biomedical's Oris Neural Crest (hNC) Cell Migration Assay (AID 2283755). Put shortly:
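Human H9-derived neural crest stem cells, 60,000/well on Matrigel, 16 h at 37C, then 72 h chemical exposure after seeding-stopper removal. Migration into detection zone read as calcein-AM fluorescence (ex494/em517), relative to DMSO.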

Assay [5] can be described thus: ArunA_NOG_NucleusCount: ArunA Biomedical's Neurite Outgrowth (NOG) Assay for Nucleus Count (AID 2283756). The method, boiled down:
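Human H9-derived differentiated neurons were exposed for 48 h right after seeding. Hoechst-stained nuclei gated by size and intensity were counted by automated high-content imaging as viable neurons. Loss of signal vs DMSO.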

Assay [6] can be described thus: ArunA_NOG_NeuriteLength: ArunA Biomedical's Neurite Outgrowth (NOG) Assay for Neurite Length (AID 2283757). The method, boiled down:
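Differentiated human H9-derived neurons were exposed for 48 h from seeding, then stained with Hoechst and βIII-tubulin. Automated high-content imaging gave total neurite length per valid neuron, counting processes >10 um. Loss of signal was scored versus DMSO.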

Assay [7] in a line: ArunA_NOG_NeuritesPerNeuron: ArunA Biomedical's Neurite Outgrowth (NOG) Assay for Neurites Per Neuron (AID 2283758). Put shortly:
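Differentiated human H9-derived neurons exposed to chemicals for 48 h from seeding, then stained with Hoechst and βIII-tubulin/DyLight 488. Automated imaging counted neurites (processes >10 um) per valid neuron; loss of signal versus DMSO scored.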

Assay [8] in a line: ArunA_NOG_BranchPointsPerNeurite: ArunA Biomedical's Neurite Outgrowth (NOG) Assay for Branch Points Per Neurite (AID 2283759). Put shortly:
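Automated image analysis traced neurites (processes >10 um) from valid cell bodies after Hoechst and βIII-tubulin staining. hNN cells from H9 embryonic stem cells, 48 h exposure. Fitted bidirectionally against DMSO.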

The nature of assay [9]: ACEA_AR_agonist_AUC_viability: ACEA Biosciences xCELLigence Real-Time Cell Analysis on Androgen Receptor Agonism for Viability (AID 2283775).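 For AC50: viability read 80 hours after compound addition.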 The method, boiled down:
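Real-time impedance tracking of 22Rv1 growth, readings every 5 min for 5 h then hourly; area-under-curve viability endpoint at 80 hours, relative to DMSO. Compounds at eight concentrations, 1:4 steps, top 100 uM, n = 2.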

Assay [10] can be described thus: ACEA_AR_antagonist_AUC_viability: ACEA Biosciences xCELLigence Real-Time Cell Analysis on Androgen Receptor Antagonism for Viability (AID 2283776).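 Note: 22Rv1 human prostate cancer cells growing on impedance electrode plates; hits lower the growth signal relative to DMSO meaning cytotoxicity.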 The method, boiled down: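 Viability endpoint from label-free cell-index monitoring: 22Rv1 cultures treated with an eight-point 1:4 dilution series starting at 100 uM final, AUC at 80 h fitted against DMSO.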
Assay [11] deals with Luciferin 4-monooxygenase (Photinus pyralis) (UniProt P08659). As to the kind of experiment: CCTE_Simmons_QuantiLum_inhib_2: CCTE's Firefly Luciferase Inhibition Assay, Simmons Lab (AID 2283767). The method, boiled down:
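Luminescence loss relative to DMSO vehicle defines inhibition; detection reagent containing 150 uM D-luciferin and 147 uM dATP (final, pH 7.8) is injected immediately before each read. Enzyme is preincubated with an 8-point titration (5 nM–87.5 uM final) for 30 min at 37C.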

Assay [12] can be described thus: CEETOX_H295R_MTT_cell_viability: Viability Assessment in the CeeTox HT-H295R MTT Assay (AID 2283718; active = hit-call score of the fitted dose curve at least 0.9, where 1 is the maximum; inactive = score below 0.9). Put shortly: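 Human H295R adrenal cells, prestimulated 48 h with 10 uM forskolin, were exposed 48 h to chemicals in 0.1% DMSO. Viability was measured in the same wells by MTT (0.5 mg/ml, 4 h, 37 C), absorbance 570/650 nm, as percent of controls.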

Records with an inconclusive call do not appear. Activity calls are given as the source filed them. Rule for the calls, unless noted: active = hit-call score of the fitted dose curve at least 0.9, where 1 is the maximum; inconclusive = response in the unintended direction; inactive = score below 0.9.

Luciferin 4-monooxygenase (Photinus pyralis), sequence (P08659 whole entry, looked up): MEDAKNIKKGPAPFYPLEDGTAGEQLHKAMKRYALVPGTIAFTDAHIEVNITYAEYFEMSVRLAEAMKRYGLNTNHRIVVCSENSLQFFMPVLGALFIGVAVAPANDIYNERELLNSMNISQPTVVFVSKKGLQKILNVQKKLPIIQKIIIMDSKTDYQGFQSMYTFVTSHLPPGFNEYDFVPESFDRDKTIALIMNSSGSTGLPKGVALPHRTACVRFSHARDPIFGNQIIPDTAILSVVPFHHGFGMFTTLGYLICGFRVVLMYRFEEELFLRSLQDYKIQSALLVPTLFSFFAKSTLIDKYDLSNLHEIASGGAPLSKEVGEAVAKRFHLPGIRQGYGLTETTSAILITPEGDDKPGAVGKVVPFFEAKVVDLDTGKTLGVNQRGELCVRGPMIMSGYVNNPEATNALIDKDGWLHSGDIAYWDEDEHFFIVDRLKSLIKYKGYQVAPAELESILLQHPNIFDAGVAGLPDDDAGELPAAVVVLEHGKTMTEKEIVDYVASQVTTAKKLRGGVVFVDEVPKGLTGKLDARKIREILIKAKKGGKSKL

For `CC1=NNC(=O)N(/N=C/c2cccnc2)C1`, the outcome in assay [1], in assay [2], in assay [3], in assay [4], in [9] and in [10] was inactive. In addition, the AC50 was 59.4 µM (active) in assay [5], 73.8 µM (active) in [6], 65 µM (active) in assay [7] and 66.2 µM (active) in [8].

Take `CCc1cnc(C2=NC(C)(C(C)C)C(=O)N2)c(C(=O)O)c1` (stereo not given): the call in assay [1], in assay [9] and in assay [10] was inactive.

With `COP(=O)(OC)OC(Br)C(Cl)(Cl)Br` (stereo not given), in assay [1], the molecule was classed as inactive. Besides, the AC50 was 75.1 µM (active) in assay [9] and 61.3 µM (active) in assay [10].

`CCOP(=S)(OCC)OC(Cl)C(Cl)(Cl)Cl` (stereo not given): the result in assay [1] and in assay [11] was inactive.

Take `Cc1nn(-c2cc(NS(C)(=O)=O)c(Cl)cc2Cl)c(=O)n1C(F)F`: the molecule was classed as inactive in [1], in assay [9] and in [10].

On to `CNC(=O)ON=C(SC)C(=O)N(C)C`, for which the molecule was called inactive in assay [12], in assay [1], in [9] and in assay [10].

As to `COc1cc(OC)nc(Sc2cccc(Cl)c2C(=O)O)n1`, the call in [1] and in assay [10] was inactive.

As to `CCC(CC)Nc1c([N+](=O)[O-])cc(C)c(C)c1[N+](=O)[O-]`, the molecule was called inactive in assay [1]. Also, the AC50 is 64.5 µM (active) in assay [9] and 50 µM (active) in [10].

The record behind these values is PubChem BioAssay (EPA / NIEHS).
